In the library only some 4.1% were active in any assay of this set; here they are far more common.
CHT allo act = allosteric activators of human choline transporter CHT. CHT-expressing cells, membrane potential dye, choline EC20; hits give high values; LV-AA mutant CHT in HEK293 cells. B-score at 10 µM. hit rate 0.49% among 310,000;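 active = initial fluorescence not abnormally high and integrated response B-score, plate-corrected, over 3 SD above library mean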
Target sequence (Q9GZV3 whole entry, looked up): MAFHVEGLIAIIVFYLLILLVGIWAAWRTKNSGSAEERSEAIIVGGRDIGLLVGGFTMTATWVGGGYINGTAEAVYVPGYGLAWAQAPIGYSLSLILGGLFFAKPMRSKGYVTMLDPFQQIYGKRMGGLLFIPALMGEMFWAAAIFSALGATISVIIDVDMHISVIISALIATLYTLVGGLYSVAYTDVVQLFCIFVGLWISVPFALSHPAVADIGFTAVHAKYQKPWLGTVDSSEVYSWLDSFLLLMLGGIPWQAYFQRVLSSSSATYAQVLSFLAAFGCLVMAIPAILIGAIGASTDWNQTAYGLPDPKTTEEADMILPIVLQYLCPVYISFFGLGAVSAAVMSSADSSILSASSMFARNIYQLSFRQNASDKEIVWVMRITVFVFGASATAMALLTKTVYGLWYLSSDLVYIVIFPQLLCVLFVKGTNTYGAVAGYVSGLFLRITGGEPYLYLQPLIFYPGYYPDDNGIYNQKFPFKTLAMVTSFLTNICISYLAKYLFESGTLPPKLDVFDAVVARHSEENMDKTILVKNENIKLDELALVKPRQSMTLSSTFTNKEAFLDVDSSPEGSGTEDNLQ
MEKK3 PB1 HTS = MEKK3-MEK5 PB1 interaction, increase or decrease. Q99759. bead-based flow cytometry, Alexa488-MEK5 binding to MEKK3; actives lie on both sides; 0 = blocked by unlabeled MEK5, 100 = vehicle. binding response (% of control), % at 10 µM. hit rate 1.4% among 290,000. AID 1529;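 active = binding response more than 3 SD above or below the average of its plate-row segment, actives on both sides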;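 also: Alexa488 bead fluorescence after subtracting the streptavidin-only scavenger bead signal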
CHT block = human CHT choline transport inhibition | Q9GZV3 | CHT-expressing cells, membrane potential dye, choline response; hits give low values | B-score at 10 µM | hit rate 0.86% among 310,000;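 active = B-score over 3 SD under the library average, and starting fluorescence ratio not unusually high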;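 also: choline stimulus applied at its EC90 after an EC20 pre-addition; B-score computed on integrated fluorescence ratio after choline addition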
Mot1-301 SUMO = inhibitors of SUMOylation pathway: yeast Mot1-301 growth rescue; S. cerevisiae Mot1-301 growth rescue, ATP luminescence, 38.5C; percent above DMSO median, 100 means doubled; growth rescue, % at 18.8 µM; hit rate 1% among 320,000; AID 2716;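 active = every valid replicate shows activation above 250% relative to neutral control wells; inactive = the rest, any valid replicate at or below 250%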;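 also: OY570 slx delta 5 strain wells were the positive control but not used for scaling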
MEKK2 WT-MEK5 = raises or lowers MEK5 binding to wildtype human MEKK2 PB1 domain; bead flow cytometry, Alexa488-MEK5 binding to MEKK2 WT; actives lie on both sides; binding response (% of control), % at 10 µM; hit rate 1.1% among 290,000; AID 1531; in the data active = binding response below about 67% or above about 130%
MEKK2mut PB1 HTS = signal of MEK5 binding to mutant human MEKK2 PB1 domain | bead flow cytometry, Alexa488-MEK5 binding to MEKK2 mutant | percent response, % at 10 µM | hit rate 0.35% among 290,000 | AID 1530; in the data active = percent response above about 24%, passing the limit was not always enough
MEKK2wt confirm = raises or lowers MEK5 binding to wildtype human MEKK2, retest | hit rate 2.4% among 5,900 | bead flow cytometry, Alexa488-MEK5 binding to MEKK2 WT; actives lie on both sides | shares compounds with MEKK3 PB1 HTS | binding response (% of control), % at 10 µM; in the data active = binding response below about 16% or above about 210%; inactive = in between
MEKK2mut confirm = signal of MEK5 binding to mutant human MEKK2, retest; shares compounds with MEKK3 PB1 HTS; bead flow cytometry, Alexa488-MEK5 binding to MEKK2 mutant; percent response, % at 10 µM; hit rate 2% among 5,900; in the data active = percent response mostly above about 71%, no sharp cut-off; inactive = mostly below about 38%;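 also: higher means compound restores mutant binding toward wildtype level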
MEKK3-MEK5 inh = MEKK3-MEK5 PB1 inhibition, single concentration confirmation. shares compounds with MEKK3 PB1 HTS. AID 1894. binding response (% of control), % at 10 µM. hit rate 1.8% among 5,900. bead flow cytometry, Alexa488-MEK5 binding to MEKK3; hits give low values;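 active = binding response below 72% of control, or above a set upper limit, though filed actives all read lower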;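 also: 100% = DMSO only wells and 0% = binding blocked by excess unlabeled MEK5; lower values mean stronger disruption of MEK5 binding to MEKK3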
An asterisk follows results filed as active; i = inactive; nt = no result shown; [ ] = dose if it differs, or a comment.

SMILES	CHT allo act	MEKK3 PB1 HTS	CHT block	Mot1-301 SUMO	MEKK2 WT-MEK5	MEKK2mut PB1 HTS	MEKK2wt confirm	MEKK2mut confirm	MEKK3-MEK5 inh
COc1ccccc1C(CC(=O)O)NS(=O)(=O)c1ccc2c(c1)N(C(C)=O)CC(C)O2 (centres undefined)	i	98	i	0	98	-4	nt	nt	nt
COc1ccccc1N1CCN(C2CCN(S(=O)(=O)c3ccc4ccccc4c3)CC2)CC1	i	103	i	0	145*	3	118	1	92
CN(C)S(=O)(=O)c1ccc(Cl)c(NC(=O)CN2C(=O)NC3(CCc4ccccc43)C2=O)c1 (centres undefined)	nt	nt	nt	19	nt	nt	nt	nt	nt
COc1ccc(CNC(=O)COC(=O)[C@H](Cc2ccccc2)NC(=O)c2cccs2)cc1	nt	nt	nt	-1	nt	nt	nt	nt	nt
COc1ccc(-c2nc3c(c(=O)c4ccccc4n3C)c(=O)n2Cc2ccccc2)cc1	i	149*	i	2	105	0	99	3	102
O=S(=O)(c1ccc(F)c(F)c1F)N1CCN(C(=S)NC2CC3CCC2C3)CC1 (centres undefined)	i	64*[inhibitor]	i	-5	72	-14	99	1	95
CC1CC(C)CN(CC(O)COc2ccc3c(c2)CCC3)C1 (centres undefined)	i	152*	i	80	110	1	97	-3	98
COc1ccccc1CCNCc1ccc(OC)c(OCc2ccccc2)c1	i	101	i	-8	126	2	nt	nt	nt
CCCCCCCn1c2c(c(=N)c3c1CCC3)CCCC2	nt	100	nt	nt	103	0	nt	nt	nt
Cc1ccc2cccc(Oc3nnnn3-c3ccccc3)c2n1	i	105	i	-14	105	2	nt	nt	nt
Cc1cc(NC(=O)CCSc2ccccc2)ccc1Br	i	133*	i	73	113	-1	104	-4	105
CC1CC(=O)Nc2ccccc2N1C(=O)CN1CCN(c2ccccc2)CC1 (centres undefined)	i	94	i	-17	-5.0*[inhibitor]	-4	99	-5	99
CCOC(=O)C1CCN(S(=O)(=O)c2ccc(-n3cnnn3)c(C)c2)CC1	i	79*[inhibitor]	i	102	86	-11	101	-3	102
COc1ccc(SC[C@H](Cc2ccccc2)N2CCN(C)CCC2=O)cc1	i	120	i	162	143*	4	117	20	107
CC1CCN(C(=O)c2[nH]cnc2C(=O)Nc2ccc(Cl)cc2)CC1	nt	nt	nt	1	nt	nt	nt	nt	nt
Cc1cccc2cc3c(N)c(C(=O)Nc4ccc(N5CCOCC5)cc4)sc3nc12	i	103	i	46	102	1	nt	nt	nt
COc1ccc(NC(=O)CSc2nnc(C)n2N)cc1S(=O)(=O)N1CCCCC1	nt	nt	nt	-5	nt	nt	nt	nt	nt
COc1cc(OC)cc(-c2nnc(SCc3ccc(C(=O)O)cc3)o2)c1	i	104	i	-24	104	5	nt	nt	nt

From PubChem
